In PubChem BioAssay AID1159580 (chemical genetic matrix, 2015):
“And” between values parts separate entries of the source, which are not always exact repeats. Equal values may be shown once. Among all 5,500 compounds or so, about 2,000 (36%) were called active. Not shown: some 18% with an inconclusive outcome. No stated cut-off is given here; in the data, active means normalized growth mostly below about 0.91 (no sharp cut-off); inconclusive means no clear call, values can overlap the other calls; inactive means mostly above about 0.92. The list shows a part of the results.

Experiment: chemical genetic growth profiling, strain panel (AID 1159580);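 further: tested at 20 µM; growth read once vehicle control cultures reached saturation at 30 °C; 1 = growth at the plate median or of vehicle wells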
Details: S. cerevisiae deletion strains, growth OD
[1] = locus YHR030C, strain SLT2, stronger effect = lower value
[2] = locus YHR079C, strain IRE1, stronger effect = lower value
[3] = locus YJL095W, strain BCK1, stronger effect = lower value
[4] = locus YJR066W, strain TOR1, stronger effect = lower value
[5] = locus YLR113W, strain HOG1, stronger effect = lower value
[6] = locus YNL183C, strain NPR1, stronger effect = lower value
[7] = locus YOR231W, strain MKK1, stronger effect = lower value
[8] = locus YPL256C, strain CLN2, stronger effect = lower value

Measured: normalized growth

COc1cc2oc3cc(OC)c(OC)c(CC=C(C)C)c3c(=O)c2c(OC)c1CC=C(C)C
inactive: [1] 0.934 | [2] 0.927 | [3] 0.918 | [4] 0.885 | [5] 0.895 | [6] 0.862 | [7] 0.905 | [8] 0.955

COc1c(O)cc2oc3cc(O)c(CC=C(C)C)c(O)c3c(=O)c2c1CC=C(C)C
inactive: locus YAL021C, strain ccr4, stronger effect = lower value 1 | locus YAL026C, strain drs2, stronger effect = lower value 0.982 | locus YAL030W, strain snc1, stronger effect = lower value 0.984 | locus YBR009C, strain hhf1, stronger effect = lower value 0.983 | locus YBR023C, strain chs3, stronger effect = lower value 0.923 | locus YBR171W, strain sec66, stronger effect = lower value 1.02 | locus YBR279W, strain paf1, stronger effect = lower value 0.968 | locus YCL011C, strain gbp2, stronger effect = lower value 0.912 | locus YCL016C, strain dcc1, stronger effect = lower value 0.957 | locus YCL061C, strain MRC1, stronger effect = lower value 0.991 | locus YCL069W, strain vba3, stronger effect = lower value 1.01 | locus YCR088W, strain abp1, stronger effect = lower value 1 | locus YDL005C, strain med2, stronger effect = lower value 1.05 | locus YDL040C, strain nat1, stronger effect = lower value 1 | locus YDL185W, strain tfp1, stronger effect = lower value 0.916 | locus YDR001C, strain nth1, stronger effect = lower value 1.01 | locus YDR297W, strain sur2, stronger effect = lower value 0.923 | locus YDR334W, strain swr1, stronger effect = lower value 0.999 | locus YDR335W, strain msn5, stronger effect = lower value 0.957 | locus YEL003W, strain gim4, stronger effect = lower value 0.937 | locus YEL037C, strain rad23, stronger effect = lower value 1 | locus YEL061C, strain CIN8 (second series), stronger effect = lower value 1.01 | locus YER016W, strain bim1, stronger effect = lower value 0.969 | locus YER110C, stronger effect = lower value 0.952 | locus YER111C, strain swi4, stronger effect = lower value 1.02 | locus YFR010W, strain ubp6, stronger effect = lower value 0.978 | locus YGL167C, strain pmr1, stronger effect = lower value 1.01 | locus YGL173C, strain kem1, stronger effect = lower value 0.979 | locus YGL227W, strain vid30, stronger effect = lower value 1 | locus YGL240W, strain doc1, stronger effect = lower value 0.887 | locus YGL253W, strain hxk2, stronger effect = lower value 0.99 | locus YGR252W, strain gcn5, stronger effect = lower value 0.833 | locus YHR013C, strain ard1, stronger effect = lower value 0.985 | locus YHR027C, strain rpn1, stronger effect = lower value 0.969 | locus YHR142W, strain chs7, stronger effect = lower value 0.89 | locus YIL073C, strain SPO22, stronger effect = lower value 0.695 | locus YJL092W, strain hpr5, stronger effect = lower value 1 | locus YJL115W, strain asf1, stronger effect = lower value 1.03 | locus YJL154C, strain vps35, stronger effect = lower value 1.04 | locus YJL168C, strain set2, stronger effect = lower value 0.948 | locus YJL187C, strain SWE1, stronger effect = lower value 0.936 | [4] 0.891 | locus YKL009W, strain mrt4, stronger effect = lower value 0.885 | locus YKL068W, stronger effect = lower value 0.947 | locus YKL160W, strain elf1, stronger effect = lower value 0.904 | locus YKR026C, strain gcn3, stronger effect = lower value 1 | locus YKR091W, strain srl3, stronger effect = lower value 1.01 | locus YLL001W, strain dnm1, stronger effect = lower value 0.963 | locus YLL026W, stronger effect = lower value 1 | locus YLL041C, strain sdh2, stronger effect = lower value 0.986 | locus YLR102C, strain apc9, stronger effect = lower value 0.93 | locus YLR258W, strain gsy2, stronger effect = lower value 0.939 | locus YLR342W, strain FKS1, stronger effect = lower value 0.944 | locus YLR357W, strain rsc2, stronger effect = lower value 0.957 | locus YLR370C, strain arc18, stronger effect = lower value 0.982 | locus YLR384C, strain iki3, stronger effect = lower value 0.983 | locus YML124C, strain tub3, stronger effect = lower value 0.938 | locus YMR125W, strain sto1, stronger effect = lower value 1.01 | locus YMR129W, stronger effect = lower value 0.974 | locus YMR231W, strain pep5, stronger effect = lower value 1 | [6] 0.887 | locus YNL209W, strain ssb2, stronger effect = lower value 0.968 | locus YNL248C, strain rpa49, stronger effect = lower value 0.994 | locus YNL322C, strain KRE1 (second series), stronger effect = lower value 0.995 | locus YNR049C, strain mso1, stronger effect = lower value 0.967 | locus YOL012C, strain htz1 0.271 | locus YOR001W, strain rrp6, stronger effect = lower value 0.916 | locus YOR070C, strain gyp1, stronger effect = lower value 0.95 | locus YOR080W, strain dia2, stronger effect = lower value 0.984 | locus YOR083W, strain WHI5, stronger effect = lower value 0.941 | locus YOR106W, strain vam3, stronger effect = lower value 0.916 | locus YOR265W, strain rbl2, stronger effect = lower value 0.964 | locus YOR270C, strain vph1, stronger effect = lower value 0.881 | locus YOR290C, strain snf2, stronger effect = lower value 0.912 | locus YOR316C, strain cot1, stronger effect = lower value 0.927 | locus YPL078C, strain atp4, stronger effect = lower value 0.991 | locus YPL106C, strain sse1, stronger effect = lower value 0.856 | locus YPL240C, strain hsp82, stronger effect = lower value 0.951 | locus YPR119W, strain clb2, stronger effect = lower value 0.931 | locus YPR141C, strain kar3, stronger effect = lower value 0.96
active: locus YAL013W, strain DEP1, stronger effect = lower value 0.346 | locus YBR021W, strain FUR4, stronger effect = lower value 0.578 | locus YBR229C, strain ROT2, stronger effect = lower value 0.913 | locus YBR231C, strain swc5, stronger effect = lower value 0.851 | locus YCL029C, strain bik1, stronger effect = lower value 0.773 | locus YDL035C, strain GPR1, stronger effect = lower value 0.611 | locus YDL074C, strain BRE1, stronger effect = lower value 0.242 | locus YDL101C, strain DUN1, stronger effect = lower value 0.633 | locus YDL192W, strain arf1, stronger effect = lower value 0.579 | locus YDR069C, strain doa4, stronger effect = lower value 0.89 | locus YDR101C, strain arx1, stronger effect = lower value 0.799 | locus YDR137W, strain rgp1, stronger effect = lower value 0.501 | locus YDR159W, strain sac3, stronger effect = lower value 0.749 | locus YDR162C, strain NBP2, stronger effect = lower value 0.543 | locus YDR195W, strain ref2 0.57 | locus YDR318W, strain mcm21, stronger effect = lower value 0.79 | locus YDR388W, stronger effect = lower value 0.833 | locus YDR392W, strain spt3, stronger effect = lower value 0.673 | locus YDR502C, strain sam2, stronger effect = lower value 0.771 | locus YEL061C, strain CIN8, stronger effect = lower value 0.68 | locus YER015W, strain faa2, stronger effect = lower value 0.901 | locus YER155C, strain BEM2 (second series), stronger effect = lower value 0.704 | locus YER155C, strain BEM2, stronger effect = lower value 0.388 | locus YER167W, strain BCK2, stronger effect = lower value 0.792 | locus YGL078C, strain dbp3, stronger effect = lower value 0.878 | locus YGL086W, strain mad1, stronger effect = lower value 0.681 | locus YGL248W, strain PDE1, stronger effect = lower value 0.67 | locus YGR135W, strain pre9, stronger effect = lower value 0.77 | [1] 0.538 and 0.687 | locus YHR079C, strain IRE1 (second series), stronger effect = lower value 0.918 | [2] 0.56 | locus YHR094C, strain hxt1, stronger effect = lower value 0.901 | locus YHR129C, strain ARP1, stronger effect = lower value 0.545 | locus YHR200W, strain rpn10, stronger effect = lower value 0.78 | locus YIL066C, strain RNR3, stronger effect = lower value 0.553 | locus YIL125W, strain kgd1, stronger effect = lower value 0.744 | locus YIR030C, strain dcg1, stronger effect = lower value 0.867 | [3] 0.307 and 0.797 | locus YJL129C, strain trk1, stronger effect = lower value 0.774 | locus YJL134W, strain LCB3, stronger effect = lower value 0.833 | locus YJL164C, strain tpk1, stronger effect = lower value 0.894 | locus YJL166W, strain qcr8, stronger effect = lower value 0.819 | locus YJL187C, strain SWE1 (second series), stronger effect = lower value 0.518 | locus YJR043C, strain POL32, stronger effect = lower value 0.538 | locus YKL085W, strain MDH1 (second series), stronger effect = lower value 0.724 | locus YKL085W, strain MDH1, stronger effect = lower value 0.724 | locus YKL190W, strain CNB1, stronger effect = lower value 0.548 | locus YKR001C, strain vps1, stronger effect = lower value 0.365 | locus YLR027C, strain aat2, stronger effect = lower value 0.916 | locus YLR039C, strain RIC1, stronger effect = lower value 0.263 | locus YLR058C, strain SHM2, stronger effect = lower value 0.642 | [5] 0.426 | locus YLR262C, strain YPT6 (second series), stronger effect = lower value 0.667 | locus YLR262C, strain YPT6, stronger effect = lower value 0.399 | locus YLR268W, strain sec22, stronger effect = lower value 0.704 | locus YLR320W, strain mms22, stronger effect = lower value 0.843 | locus YLR330W, strain CHS5, stronger effect = lower value 0.534 | locus YLR342W, strain FKS1 (second series), stronger effect = lower value 0.591 | locus YLR371W, strain rom2, stronger effect = lower value 0.358 | locus YLR418C, strain cdc73, stronger effect = lower value 0.259 | locus YML016C, strain PPZ1, stronger effect = lower value 0.674 | locus YML032C, strain rad52, stronger effect = lower value 0.838 | locus YMR058W, strain fet3, stronger effect = lower value 0.9 | locus YMR078C, strain ctf18, stronger effect = lower value 0.903 | locus YMR205C, strain PFK2, stronger effect = lower value 0.822 | locus YMR223W, strain ubp8, stronger effect = lower value 0.786 | locus YMR263W, strain SAP30, stronger effect = lower value 0.726 | locus YMR307W, strain GAS1, stronger effect = lower value 0.474 | locus YNL067W, strain RPL9B, stronger effect = lower value 0.719 | locus YNL071W, strain lat1, stronger effect = lower value 0.562 | locus YNL153C, strain GIM3, stronger effect = lower value 0.625 | locus YNL233W, strain BNI4, stronger effect = lower value 0.51 | locus YNL250W, strain rad50, stronger effect = lower value 0.862 | locus YNL271C, strain bni1, stronger effect = lower value 0.883 | locus YNL298W, strain CLA4, stronger effect = lower value 0.831 | locus YNL307C, strain MCK1, stronger effect = lower value 0.385 | locus YNR052C, strain pop2, stronger effect = lower value 0.781 | locus YOL006C, strain TOP1, stronger effect = lower value 0.279 | locus YOL147C, strain pex11, stronger effect = lower value 0.694 | locus YOR061W, strain CKA2, stronger effect = lower value 0.707 | locus YOR069W, strain VPS5, stronger effect = lower value 0.735 | locus YOR136W, strain idh2, stronger effect = lower value 0.899 | locus YOR144C, strain elg1, stronger effect = lower value 0.755 | locus YOR184W, strain ser1, stronger effect = lower value 0.331 | [7] 0.531 | locus YPL051W, strain arl3, stronger effect = lower value 0.782 | locus YPL055C, strain LGE1, stronger effect = lower value 0.274 | [8] 0.741 | locus YPR163C, strain tif3, stronger effect = lower value 0.544 | locus YPR167C, strain met16, stronger effect = lower value 0.786 | strain wtn01, stronger effect = lower value 0.697
